Source: PubChem (National Center for Advancing Translational Sciences (NCATS))
An excerpt weighted towards active compounds, which were near 21% of everything screened.
NS1 function inh: blocks influenza NS1 protein function. hit rate 0.4% among 270,000. Potency, µM (top dose mostly 46.1 µM), without a hit: at the highest dose activity, positive = more growth; calls by dose curve; further: potency means the concentration at half of the fitted maximal effect; actives are rising curves; nearly all actives have a fitted effect of over 50% in size
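Growth recovery, yeast-based: influenza A NS1 expressed in S. cerevisiae causes slow growth, and suppressors are detected by OD600. The parent strain without NS1 is used as positive control.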
Shiga toxin inh: Shiga toxin inhibition; Vero cells, Shiga toxin protein synthesis inhibition reporter; hit rate 9.2% among 290,000; inhibition, % at 38.7 µM; in the data active means inhibition mostly above about 28%, no sharp cut-off; inactive means mostly below about 43%; further: 0% is about no effect
Pf growth 96h: P. falciparum growth inhibition at 96 hour, primary screen for plastid delayed-death inhibitors; P. falciparum luciferase reporter growth, 96 h; Potency, µM (titrated, usually from 28.7 µM), without a hit: at the top dose activity change, negative = inhibition, most hits filed as inhibitors; hit rate 6.9% among 320,000; AID 504834; further: potency means the concentration at half of the fitted maximal effect; on the % scale 0 is the no-effect control and ±100 the full control effect
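P. falciparum expressing integrated firefly luciferase grown in erythrocytes (2% hematocrit, 0.05% parasitemia final) with compounds for 96 hours at 37 C, 5% CO2. Growth inhibition read as loss of luminescence after adding luciferase detection reagent.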
Pf growth 48h: P. falciparum growth inhibition at 48 hours (one generation); P. falciparum luciferase growth in erythrocytes, 48 h; Potency, µM (top dose mostly 28.7 µM), without a hit: at the top dose activity change, negative = inhibition, actives largely listed as inhibitors; hit rate 5.9% among 310,000; AID 504832; further: potency means the concentration at half of the fitted maximal effect; on the % scale 0 is the no-effect control and ±100 the full control effect
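Parasite viability was followed by luminescence of a genomically integrated firefly luciferase. Cultures held 0.1% parasitemia at 2% hematocrit (final), incubated under 5% CO2 at 37 C.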
CHX counter: counter-screen for Shiga toxin inhibitors: cycloheximide protein synthesis inhibition; cell reporter, cycloheximide protein synthesis inhibition counterscreen; hit rate 12% among 300,000; max response, %; in the data active means max response mostly above about 13%, no sharp cut-off; inactive means mostly below about 14%; further: read at 38.3 µM for the half of the compounds with a filed dose; 0% is about no effect
An asterisk follows results filed as active; [ ] = dose if it differs, or a comment. Unless noted, the call rests on the fitted dose curve; in most records, active means well fitted inhibition curve with a large enough effect; inconclusive means small, poorly fitted or top-dose-only effect, or another doubt; inactive means no such curve, though single readings can be large or run the other way.

How did CC[C@]1(O)C[C@H]2CN(CCc3c([nH]c4ccccc34)[C@@](C(=O)OC)(c3cc4c(cc3OC)N(C=O)[C@H]3[C@@](O)(C(=O)OC)[C@H](OC(C)=O)[C@]5(CC)C=CCN6CC[C@]43[C@@H]65)C2)C1 do in these assays?
Pf growth 96h: 9.5µM*; Pf growth 48h: 0.085µM*

Results for C#CCOCCOCCOCCNc1nc(N2CCOCC2)nc(N2CCN(C(=O)[C@H]([C@@H](C)CC)n3cc(CCCN=C(N)N)nn3)CC2)n1 ?
NS1 function inh: -12%; Shiga toxin inh: -11; Pf growth 96h: inconclusive; Pf growth 48h: 7%; CHX counter: -4

How did COCCn1c(CN2CCN(c3ccc(F)cc3)CC2)nc2c1c(=O)n(C)c(=O)n2C do in these assays?
NS1 function inh: -1%; Shiga toxin inh: -3; Pf growth 96h: -8%; Pf growth 48h: 0%; CHX counter: -3

What do the screens show for `O=C1[C@@H]2Cc3c([nH]c4ccccc34)C(c3cccc(Br)c3)N2C(=O)CN1C1CCN(Cc2ccccc2)CC1` (stereo not given in full)?
NS1 function inh: 9%; Shiga toxin inh: 17; Pf growth 96h: inconclusive; Pf growth 48h: 1.5µM*; CHX counter: 18*

Results for COc1ccc2cc(C(c3nnnn3C3CCCCC3)N3CCCCCC3)c3nnnn3c2c1 (stereo not given) ?
NS1 function inh: -31%

What do the screens show for `Cc1cccn2c1nc(=S)n2C(=O)c1ccco1`?
NS1 function inh: 7%; Shiga toxin inh: 82*; Pf growth 96h: 23%; Pf growth 48h: 57%; CHX counter: 43*

What do the screens show for `COc1ccc(-c2nc3ccccc3s2)cc1NC(C)=O`?
NS1 function inh: -8%; Shiga toxin inh: 100*; Pf growth 96h: 0%; Pf growth 48h: 85%; CHX counter: 35*

Results for COCCn1c(CN2CCc3ccccc3C2)nc2c1c(=O)n(C)c(=O)n2C ?
NS1 function inh: -2%; Shiga toxin inh: 25; Pf growth 96h: inactive; Pf growth 48h: -14%; CHX counter: 0

How did CN(C)S(=O)(=O)c1cc(NC2CC(=O)N(c3ccc(F)cc3)C2=O)ccc1Cl (stereo not given) do in these assays?
Shiga toxin inh: 8; Pf growth 96h: 31%; Pf growth 48h: -11%; CHX counter: 5

How did O=C(Nc1ccc2ccccc2c1)c1cn(-c2ccccc2)nc1-c1cccs1 do in these assays?
NS1 function inh: 8%; Shiga toxin inh: 32; Pf growth 96h: 13µM*; Pf growth 48h: inconclusive; CHX counter: 10

What do the screens show for `Cc1c(C(=O)N(C)c2cccc(Cl)c2)cnn1-c1ccccc1`?
NS1 function inh: -14%; Shiga toxin inh: 60*; Pf growth 96h: inconclusive; Pf growth 48h: 9.3µM*; CHX counter: 39*

Results for CC1CCCN(c2c([N+](=O)[O-])cc(C(=O)O)cc2[N+](=O)[O-])C1 (stereo not given) ?
Shiga toxin inh: 19; Pf growth 96h: inconclusive; Pf growth 48h: 34%; CHX counter: 7

Results for CCOc1ccc(CCNC(=O)COC(=O)c2cc(S(=O)(=O)N3CCOCC3)ccc2F)cc1OCC ?
NS1 function inh: 12%; Shiga toxin inh: -9; Pf growth 96h: 13µM*; Pf growth 48h: inconclusive; CHX counter: -1

Results for COc1ccc(C(=O)NC(=S)Nc2nc(C)cc(C)n2)cc1Br ?
NS1 function inh: -36%; Shiga toxin inh: 3; Pf growth 96h: inconclusive; Pf growth 48h: 22%; CHX counter: 21*

Results for N#Cc1ccc2[nH]cc(CCO)c2c1 ?
NS1 function inh: 1%; Shiga toxin inh: 8; Pf growth 96h: 31%; Pf growth 48h: 11%; CHX counter: -2

Results for COC(=O)COc1ccc(C(=O)OC)cc1 ?
NS1 function inh: -63%; Shiga toxin inh: -8; Pf growth 96h: -18%; Pf growth 48h: 11%; CHX counter: -3

What do the screens show for `C=CCC(COCc1ccccc1)NS(=O)(=O)c1ccccc1Br` (stereo not given)?
NS1 function inh: -6%; Shiga toxin inh: -11; Pf growth 96h: inconclusive; Pf growth 48h: 13µM*; CHX counter: -1

Results for Cc1cc(C)n2nc(SCC(=O)c3cc(C)n(CC4CCCO4)c3C)nc2n1 (stereo not given) ?
Shiga toxin inh: 25; Pf growth 96h: inconclusive; Pf growth 48h: inconclusive; CHX counter: 0

How did CN(C(=O)C1CCC(=O)N(CCc2ccc(Cl)cc2)C1)C1CCOCC1 (stereo not given) do in these assays?
NS1 function inh: 3%; Shiga toxin inh: -13; Pf growth 96h: inconclusive; Pf growth 48h: 3%; CHX counter: -2

Results for O=C(/C=C/c1ccc(Cl)cc1)N(Cc1ccccc1)c1ccccn1 ?
NS1 function inh: -8%; Shiga toxin inh: 107*; Pf growth 96h: -39%; Pf growth 48h: inconclusive; CHX counter: 21*

What do the screens show for `Cc1ccc(NC(=O)CSc2nnc(/N=C/N(C)C)s2)cc1`?
NS1 function inh: -2%; Shiga toxin inh: 14; Pf growth 96h: -33%[5.75 µM]; Pf growth 48h: 2%; CHX counter: -1

Results for COc1ccc(N(CC(O)Cn2nnc3ccccc32)S(=O)(=O)c2ccc(C)cc2)cc1 (stereo not given) ?
NS1 function inh: -3%; Shiga toxin inh: 21; Pf growth 48h: inconclusive; CHX counter: -1

How did O=C(c1cc(-c2cccnc2)nc2ccccc12)N1CCCc2ccccc21 do in these assays?
NS1 function inh: -20%; Shiga toxin inh: -6; Pf growth 96h: 10µM*; Pf growth 48h: inconclusive; CHX counter: -4

What do the screens show for `O=C(NCc1ccccc1Cl)c1ccc(S(=O)(=O)NCc2ccco2)cc1`?
Pf growth 96h: 60%; Pf growth 48h: 50%

Results for COc1ccc(C(=O)Nc2ccc3c(c2)OCCO3)cc1Br ?
NS1 function inh: 4%; Shiga toxin inh: 34*; Pf growth 96h: inconclusive; Pf growth 48h: 183%; CHX counter: 19*

Results for Cc1cccc(-n2c(SCC(=O)N3CC(=O)Nc4ccccc43)nc3ccccc3c2=O)c1 ?
NS1 function inh: 2%; Shiga toxin inh: 3; Pf growth 96h: inconclusive; Pf growth 48h: 13µM*; CHX counter: -1

Results for CCNc1nc(Oc2ccc(=O)n(-c3ccccc3)n2)nc(N2CCOCC2)n1 ?
NS1 function inh: -4%; Shiga toxin inh: 12; Pf growth 96h: inconclusive; Pf growth 48h: -3%; CHX counter: -2

Results for COCCN(CCOC)C(=O)C1CCCN(S(=O)(=O)c2ccc(NC(=O)OC)cc2)C1 (stereo not given) ?
NS1 function inh: 4%; Shiga toxin inh: 19; Pf growth 96h: 0%; Pf growth 48h: -10%; CHX counter: -3

What do the screens show for `COc1ccc(N2C(=O)CC(Cc3ccc(Br)cc3)C2=O)cc1` (stereo not given)?
NS1 function inh: -20%; Shiga toxin inh: -5; Pf growth 96h: -24%; Pf growth 48h: 25%; CHX counter: -2

Results for COCCN1C(=O)N[C@@H](c2ccc(Br)cc2)C(C(C)=O)=C1C ?
NS1 function inh: -8%; Shiga toxin inh: -14; Pf growth 96h: inconclusive; Pf growth 48h: inconclusive; CHX counter: -2

Results for CCN(CC)CCN1c2ccccc2Sc2ccc3ccccc3c21 ?
NS1 function inh: -3%; Shiga toxin inh: -6; Pf growth 96h: inconclusive; Pf growth 48h: 8.3µM*; CHX counter: -3

What do the screens show for `Cc1cccc(-n2nnnc2SCn2nnc3ccccc3c2=O)c1`?
NS1 function inh: inconclusive; Shiga toxin inh: 53; Pf growth 96h: inconclusive; Pf growth 48h: 23%; CHX counter: 23*
